From PubChem BioAssay
S2 tox: viability counter-screen for ATXN expression inhibitors. S2 cells (HEK-293 line with an ATXN2-luciferase reporter) viability, CellTiter-Fluor protease fluorescence, 24 h. Potency, µM (doses to about 56.7 µM), actives largely listed as cytotoxic. 400,000 compounds, 0.49% hits. AID 651635; note: nearly all actives have a fitted effect of over 40% in size
TGFb SMAD3 inh: inhibitors of TGF-b signaling | 410,000 compounds, 1.2% hits | AID 588855 | Potency, µM (highest dose often 46.1 µM), hits mostly inhibitors | HepG2 CAGA-GFP TGF-b/SMAD3 reporter, GFP fluorescence, 18 h; TGF-beta stimulated, 500 pg/mL final; note: nearly all actives have a fitted effect of over 65% in size
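HEPG2 CAGA-GFP reporter cells (1000/well, DMEM with 1% FBS) received compounds, then recombinant TGF-beta at 500 pg/mL final for 18 hours at 37 degrees C. Per-cell GFP summed per well was normalised to unstimulated and stimulated DMSO controls before curve fitting.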
ATXN2 expr inh: reduces ATXN2 reporter expression in HEK-293 cells | HEK-293 ATXN2-luciferase reporter, luminescence, 24 h | Potency, µM (highest dose often 57 µM), most hits filed as inhibitors | 360,000 compounds, 0.72% hits; note: nearly all actives have a fitted effect of over 55% in size
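ATXN2-luciferase reporter cells (luciferase flanked by upstream and downstream ATXN2 gene portions) were treated 24 h at 37 °C with compounds at up to 57 uM. SteadyGlo luminescence gave expression; GF-AFC fluorescence gave viability.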
HepG2 tox-1: HepG2 cytotoxicity, counter-screen for TGF-b inhibitors. HepG2 CAGA-GFP viability, ATP luminescence, 18 h. Potency, µM (series often up to 46.1 µM), usual class: cytotoxic. 410,000 compounds, 0.76% hits. AID 588856
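CellTiter-Glo luminescence gave cytotoxicity after 18 hours at 37 degrees C. The cells were HepG2 CAGA-GFP in 1% FBS DMEM, stimulated with 500 pg/mL TGF-beta after compound addition. %Activity was normalised to no-cell wells (complete cell-killing) and DMSO (no toxicity), and curves were fitted and classified.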
HT1080 IDH1KD tx: HT-1080 IDH1 knockdown cell toxicity (counter line); HT-1080 IDH1 knockdown viability, ATP luminescence, 48 h; Potency, µM (titrated, usually from 46.1 µM), usual class: cytotoxic; 360,000 compounds, 2% hits; AID 686971
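After a 2 h attachment period, IDH1KD HT-1080 cells took pin-transferred compound for 48 h at 37 °C; ATP-based luminescence after 10 min room-temperature reagent incubation reported viability.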
HT1080-NT tox: kills 2HG-producing HT-1080-NT fibrosarcoma cells; HT-1080-NT fibrosarcoma viability, CellTiter-Glo ATP luminescence, 48 h; Potency, µM (series often up to 46.1 µM), usual class: cytotoxic; 360,000 compounds, 1.6% hits;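 note: NT is the 2HG producing partner of a matched IDH1 knockdown line; nearly all actives have a fitted effect of over 55% in size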
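Read-out is CellTiter-Glo luminescence after 10 minutes at room temperature, following 48 hours' compound treatment of HT-1080-NT cells (750 cells/well, RPMI, 5% FBS, 37 degrees C).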
TGFb confirm: confirmation of TGF-b signaling inhibitors in HepG2 reporter cells; shares compounds with TGFb SMAD3 inh; HepG2 CAGA-GFP TGF-b reporter, GFP fluorescence, 18 h; cells stimulated with TGF-beta, 500 pg/mL; Potency, µM (doses to about 46.1 µM), actives largely listed as inhibitors; 1,600 compounds, 63% hits; AID 720534; note: nearly all actives have a fitted effect of over 65% in size
HepG2 tox-2: toxic to HepG2 cells in TGF-b counterscreen. shares compounds with TGFb SMAD3 inh. HepG2 CAGA-GFP viability, ATP luminescence, 18 h; cells stimulated with TGF-beta, 500 pg/mL. Potency, µM (top dose mostly 46.1 µM), actives largely listed as inhibitors. 1,600 compounds, 27% hits. AID 720535; note: nearly all actives have a fitted effect of over 70% in size
TGFb CCL64 inh: blocks TGF-b signaling in CCL64 reporter cells. shares compounds with TGFb SMAD3 inh. CCL64 CAGA-GFP reporter, TGF-b stimulated, GFP fluorescence, 18 h. Potency, µM (top dose mostly 46.1 µM), usual class: inhibitors. 1,600 compounds, 41% hits. AID 720536; note: nearly all actives have a fitted effect of over 65% in size
TGFb COP inh: validation of TGF-b inhibitors in HepG2 COP promoter reporter. HepG2 COP-GFP TGF-b reporter, GFP fluorescence, 18 h; cells stimulated by added recombinant TGF-beta. Potency, µM (titrated, usually from 46.1 µM), most hits filed as inhibitors. 1,600 compounds, 3% hits. shares compounds with TGFb SMAD3 inh. AID 720537; note: nearly all actives have a fitted effect of over 70% in size
Of the large screens only hits and unclear results are named; the others gave an inactive call (follow-up assays come after a bar, where shown). This is a sample that favours compounds with a hit; in the whole collection about 3.9% have one here. Calls come from the whole dose curve; as a rule, active = well fitted curve in the direction sought with a large enough effect; inconclusive = small, poorly fitted or top-dose-only effect, or another doubt; inactive = no such curve, though single readings can be large; an effect the other way counts as inactive or inconclusive.

CCN(CC)S(=O)(=O)c1ccc2oc(SCC(=O)Nc3cc(C)on3)nc2c1	TGFb SMAD3 inh 10µM, ATXN2 expr inh inconclusive, HT1080 IDH1KD tx inconclusive | TGFb confirm inconclusive | HepG2 tox-2 inconclusive | TGFb CCL64 inh inactive | TGFb COP inh inactive
CC(=O)c1ccc(NC(=O)COC(=O)c2c3c(nc4ccccc24)/C(=C\c2cccs2)CCC3)cc1	TGFb SMAD3 inh 1.78µM, ATXN2 expr inh inconclusive, HT1080 IDH1KD tx inconclusive | TGFb confirm 6.51µM | HepG2 tox-2 inconclusive | TGFb CCL64 inh 1.46µM | TGFb COP inh inactive
CC(Nc1nc(-c2ccc(Cl)cc2)cs1)c1nc2cc(Cl)c(N3CCCCC3)cc2n1CCOCCO (stereo unspecified)	S2 tox inconclusive, TGFb SMAD3 inh 20µM, ATXN2 expr inh inconclusive, HT1080 IDH1KD tx inconclusive, HT1080-NT tox inconclusive | TGFb confirm inconclusive | HepG2 tox-2 inconclusive | TGFb CCL64 inh 18.4µM | TGFb COP inh inactive
CCc1nc(OCc2ccco2)c2sc3nc4c(cc3c2n1)COC(C)(C)C4	TGFb SMAD3 inh inconclusive | TGFb confirm inconclusive | HepG2 tox-2 inactive | TGFb CCL64 inh inactive | TGFb COP inh inactive
CCCCCCOc1ccc(N2C(=O)CC(N(CCc3ccc(S(N)(=O)=O)cc3)C(C)=O)C2=O)cc1 (stereo unspecified)	TGFb SMAD3 inh inconclusive | TGFb confirm inconclusive | HepG2 tox-2 inactive | TGFb CCL64 inh inactive | TGFb COP inh inactive
CN(Cc1ccccc1)c1ccc(/C=C/c2nc3ccccc3s2)cc1	TGFb SMAD3 inh inconclusive (no result: S2 tox, ATXN2 expr inh, HT1080 IDH1KD tx, HT1080-NT tox)
CCOc1ccc(S(=O)(=O)N2CCN(c3nc(-c4ccccc4)nc4ccccc34)CC2)cc1OCC	none (no result: S2 tox, ATXN2 expr inh, HT1080 IDH1KD tx, HT1080-NT tox)
CCCN(CCC)Cc1c(C(=O)N/N=C/C(C)=C\c2ccco2)nnn1-c1nonc1N	TGFb SMAD3 inh 7.9µM, ATXN2 expr inh inconclusive, HT1080 IDH1KD tx inconclusive (no result: S2 tox) | TGFb confirm 5.2µM | HepG2 tox-2 inconclusive | TGFb CCL64 inh inconclusive | TGFb COP inh inactive
CCCS(=O)c1ccc2nc(NC(=O)OC)[nH]c2c1 (stereo unspecified)	none (no result: TGFb SMAD3 inh, HepG2 tox-1, HT1080 IDH1KD tx, HT1080-NT tox)
CC(=O)c1ccc(NS(=O)(=O)c2cc3c(cc2C)N(C(C)=O)CCO3)cc1	none
Cc1cc(C)c(NC(=O)c2nc3ccccc3nc2N2CCCCC2)c(C)c1	none (no result: HT1080 IDH1KD tx, HT1080-NT tox)
COc1cccc(CN2CCC3(CCC(CNC(=O)c4ccco4)O3)CC2)c1OC (stereo unspecified)	none (no result: TGFb SMAD3 inh, ATXN2 expr inh, HepG2 tox-1, HT1080 IDH1KD tx, HT1080-NT tox)
COc1ccc(NS(=O)(=O)c2ccc3[nH]c4c(c3c2)CCCC4)cc1OC	TGFb SMAD3 inh inconclusive (no result: S2 tox, ATXN2 expr inh, HT1080 IDH1KD tx, HT1080-NT tox)
COc1ccc(NS(=O)(=O)c2ccc(OC)c(N(C)S(=O)(=O)c3ccc(Cl)cc3)c2)cc1	S2 tox inconclusive, TGFb SMAD3 inh 10µM, ATXN2 expr inh inconclusive, HT1080 IDH1KD tx inconclusive, HT1080-NT tox 14µM | TGFb confirm 7.3µM | HepG2 tox-2 inconclusive | TGFb CCL64 inh inconclusive | TGFb COP inh inactive
